Laboratory results as given in PubChem BioAssay (Tox21).
Unmarked numbers belong to inactive results. Results filed as inconclusive are left out. A call without a number means that no potency is given here. Active and inactive are the calls of the source. The call rests on the fitted dose curve; in most records, active means well fitted curve in the direction sought with a large enough effect in the repeat runs; inconclusive means weak or mixed curves; inactive means no such curve, though single readings can be large; an effect the other way counts as inactive or inconclusive.

Experiments:
[1] = A CellTox Green Cytotoxicity Assay to monitor cytotoxicity in HepG2 cells - 0 hour (AID 1224882); further: nearly all actives have a fitted effect of over 35% in size; further: potency means the concentration at half of the fitted maximal effect
Summary of the method: (§1)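 Fluorescent DNA-binding dye, 600 HepG2 cells/well, 5 h preincubation then compound in DMSO; same plates read at 0–40 h, 37 C.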

[2] = A CellTox Green Cytotoxicity Assay to monitor cytotoxicity in HepG2 cells - 32 hour (AID 1224883); further: nearly all actives have a fitted effect of over 50% in size; further: potency means the concentration at half of the fitted maximal effect
Summary of the method: as §1

[3] = A CellTox Green Cytotoxicity Assay to monitor cytotoxicity in HEK293 cells - 8 hour (AID 1224884); further: nearly all actives have a fitted effect of over 35% in size; further: potency means the concentration at half of the fitted maximal effect
Summary of the method: (§2)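 Homogeneous no-lysis format: HEK293 cell suspension mixed with CellTox Green reagent, seeded, incubated 5 h at 37 C/5% CO2, then dosed by pintool with compound in DMSO.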

[4] = qHTS RealTime-Glo MT Cell Viability Assay in HepG2 cells - 16 hour (AID 1224885); further: nearly all actives have a fitted effect of over 50% in size
Summary of the method: (§3)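 HepG2 suspension premixed with RealTime-Glo reagents is plated at 600 cells per well and left 5 h at 37 C/5% CO2. Compounds in DMSO then go in, and bioluminescence reflecting viable cell number is recorded over 40 h.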

[5] = qHTS RealTime-Glo MT Cell Viability Assay in HEK293 cells - 24 hour (AID 1224886); further: top concentration of the series differs between compounds; nearly all actives have a fitted effect of over 50% in size
Summary of the method: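 Reads taken at 0, 8, 16, 24, 32 and 40 h from the same wells. HEK293 cells (600/well) carried RealTime-Glo reagents from seeding, with compound added after a 5 h settle at 37 C.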

[6] = qHTS RealTime-Glo MT Cell Viability Assay in HEK293 cells - 8 hour (AID 1224887); further: top concentration of the series differs between compounds; nearly all actives have a fitted effect of over 50% in size
Summary of the method: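 Measured as luminescence from the same continuously cultured HEK293 wells at successive time points (0, 8, 16, 24, 32, 40 h) after compound addition. Reagent present from seeding; dosing at 5 h; incubation 37 C.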

[7] = A CellTox Green Cytotoxicity Assay to monitor cytotoxicity in HEK293 cells - 16 hour (AID 1224888); further: nearly all actives have a fitted effect of over 35% in size; further: potency means the concentration at half of the fitted maximal effect
Summary of the method: as §2

[8] = qHTS RealTime-Glo MT Cell Viability Assay in HepG2 cells - 0 hour (AID 1224889); further: nearly all actives have a fitted effect of over 50% in size
Summary of the method: as §3

[9] = A CellTox Green Cytotoxicity Assay to monitor cytotoxicity in HepG2 cells - 8 hour (AID 1224890); further: nearly all actives have a fitted effect of over 45% in size; further: potency means the concentration at half of the fitted maximal effect
Summary of the method: as §1

[10] = qHTS assay to identify small molecule antagonists of the estrogen receptor alpha (ER-alpha) signaling pathway using the BG1 cell line in the presence of 0.1 nM 17-beta-estradiol - cell viability counter screen (AID 1259241); further: nearly all actives have a fitted effect of over 40% in size
Summary of the method: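 VM7Luc4E2, 4,000 cells/well, phenol red-free medium + 10% charcoal-stripped FBS; 24 hr plating; cpd + 0.1 nM E2 final, 22 hr 37C/5% CO2; CellTiter-Fluor 30 min, fluorescence.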

Compound	Potency [1]	Potency [2]	Potency [3]	Potency [4]	Potency [5]	Potency [6]	Potency [7]	Potency [8]	Potency [9]	Potency [10]	cytotoxicity [1]	cytotoxicity increase [2]	cytotoxicity increase [3]	activity change, negative = cytotoxic [4]	activity change, negative = cytotoxicity [5]	activity change, negative = cytotoxicity [6]	activity change [7]	activity change, negative = cytotoxicity [8]	cytotoxicity increase [9]	activity change, negative = cytotoxicity [10]
COc1cccc(OC)c1O	inactive	inactive	inactive	inactive	inactive	inactive	inactive	inactive	inactive	inactive	–	–	–	–	–	–	–	–	–	–
CCCCCCCOC(=O)c1ccccc1C(=O)OCCCCCCC	inactive	inactive	inactive	inactive	inactive	inactive	inactive	inactive	inactive	inactive	–	–	–	–	–	–	–	–	–	–
CC(=O)O[C@@H]1C[C@@H]2CC[C@@]1(C)C2(C)C	inactive	inactive	inactive	inactive	inactive	inactive	inactive	inactive	inactive	inactive	–	–	–	–	–	–	–	–	–	–
OCCCc1cccnc1	inactive	inactive	inactive	inactive	inactive	inactive	inactive	inactive	inactive	inactive	–	–	–	–	–	–	–	–	–	–
COc1cccc(O)c1	inactive	inactive	inactive	inactive	inactive	inactive	inactive	inactive	inactive	inactive	–	–	–	–	–	–	–	–	–	–
CCCCCCCC(OC)OC	inactive	inactive	inactive	inactive	inactive	inactive	inactive	inactive	inactive	inactive	–	–	–	–	–	–	–	–	–	–
C=CC(=C)CCC=C(C)C	inactive	inactive	inactive	inactive	inactive	inactive	inactive	inactive	inactive	inactive	–	–	–	–	–	–	–	–	–	–
CCCC(O)C(O)CO (stereo not given)	inactive	inactive	inactive	inactive	inactive	inactive	inactive	inactive	inactive	inactive	–	–	–	–	–	–	–	–	–	–
CCCCN(C)C	inactive	inactive	inactive	inactive	inactive	inactive	inactive	inactive	inactive	inactive	–	–	–	–	–	–	–	–	–	–
CCc1c(C(=O)O)c(=O)cnn1-c1ccc(Cl)cc1	inactive	inactive	inactive	inactive	inactive	inactive	inactive	inactive	inactive	inactive	–	–	–	–	–	–	–	–	–	–
CC1CCCNC1 (stereo not given)	inactive	inactive	inactive	inactive	inactive	inactive	inactive	inactive	inactive	inactive	–	–	–	–	–	–	–	–	–	–
CO[Si](CCCNCCNCCN)(OC)OC	inactive	inactive	inactive	inactive	inactive	inactive	inactive	inactive	inactive	inactive	–	–	–	–	–	–	–	–	–	–
CCCCCCCC/C=C/CCCOC(C)=O	inactive	inactive	inactive	inactive	inactive	inactive	inactive	inactive	inactive	inactive	–	–	–	–	–	–	–	–	–	–
C=CC(=C)CC/C=C(\C)CCC=C(C)C	–	–	–	–	–	–	–	–	–	–	-7.07% [at 15.8 µM]	2.06% [at 15.8 µM]	0.0594% [at 15.8 µM]	1.17% [at 15.8 µM]	-7.54% [at 15.8 µM]	-9.22% [at 15.8 µM]	2.36% [at 15.8 µM, active compounds read high]	8.34% [at 15.8 µM]	2.8% [at 15.8 µM]	2.52% [at 19 µM]
COC(=O)[C@]1(C)CCC[C@@]2(C)[C@H]1CC=C1C=C(C(C)C)CC[C@@H]12	24.5 µM (active)	24.5 µM (active)	38.9 µM (active)	inactive	inactive	inactive	38.9 µM (active)	inactive	38.9 µM (active)	inactive	–	–	–	–	–	–	–	–	–	–
NC(=O)c1ccccc1N	inactive	inactive	inactive	inactive	inactive	inactive	inactive	inactive	inactive	inactive	–	–	–	–	–	–	–	–	–	–
ClC/C=C\CCl	inactive	inactive	inactive	inactive	inactive	inactive	inactive	inactive	inactive	inactive	–	–	–	–	–	–	–	–	–	–
C[Si](C)O[Si](C)C	inactive	inactive	inactive	inactive	inactive	inactive	inactive	inactive	inactive	inactive	–	–	–	–	–	–	–	–	–	–
CCCCCCCCCCCCCCCCCO	–	–	–	–	–	–	–	–	–	–	-1.06% [at 15.8 µM]	6.48% [at 15.8 µM]	-22.7% [at 15.8 µM]	1.76% [at 15.8 µM]	0.271% [at 15.8 µM]	2.17% [at 15.8 µM]	-22.1% [at 15.8 µM, active compounds read high]	-0.0873% [at 15.8 µM]	1.25% [at 15.8 µM]	-2.67% [at 19 µM]
CC(=O)OC1CCCCC1	inactive	inactive	inactive	inactive	inactive	inactive	inactive	inactive	inactive	inactive	–	–	–	–	–	–	–	–	–	–
CCN1CCN(c2cc(-c3ccc(F)cc3)c3c(n2)CCCCCC3)CC1	–	–	–	–	–	–	–	–	–	–	-0.25% [at 15.8 µM]	34% [at 15.8 µM]	-3.6% [at 15.8 µM]	-4% [at 15.8 µM]	-6.43% [at 15.8 µM]	3.49% [at 15.8 µM]	4.21% [at 15.8 µM, active compounds read high]	21.1% [at 15.8 µM]	2.47% [at 15.8 µM]	4.69% [at 19 µM]
